Screening data (PubChem)
Sampled rows, rich in hits. Any-hit rate of the full collection: about 3.9%.
TPT1 inhibitor = C. albicans TPT1 enzyme inhibition; recombinant caTPT1, FP RNA substrate dephosphorylation; inhibition, % at 5 µM; 300,000 tested, 0.81% active; AID 1962;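 active = inhibition above the mean of all tested compounds plus 3 SD, set per screening campaign, cut at about 24% in these data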;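 note: plate controls were DMSO alone for no effect and ferristatin control at 100 nM for full effect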
WT yeast gro inh = growth inhibition of WT yeast, mitochondrial fusion screen. mitochondrial fusion phenotypic screen, WT strain. inhibition, % at 10 µM. AID 1362. 190,000 tested, 2.1% active; in the data active = inhibition above about 58%; tested in S. cerevisiae
Platelet DG rel = modulates dense granule release in human platelets; human platelet-rich plasma, SFLLRN dense granule ATP release, luminescence; inhibition, %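 (compounds screened at 7.5 µM in platelet-rich plasma)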; 300,000 tested, 0.22% active;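 active = mean replicate score, as percent of positive control, at or above 50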
SKKanGAS inh = SKKanGAS growth inhibition | inhibition, % at 7.5 µM | 300,000 tested, 1.3% active | S. pyogenes SKKanGAS, kanamycin growth, BacTiter-Glo, 6 h;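 active = mean replicate score, as percent of positive control median, at least 50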;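 note: strain carries kanamycin resistance gene driven by streptokinase promoter and grows in 40 µg/ml kanamycin; loss of luminescence reflects streptokinase promoter inhibition or plain growth inhibition; 0% = median of DMSO wells and 100% = positive control at its reference dose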
PHOSPHO1 inh = blocks human PHOSPHO1 phosphatase activity; Q8TCT1; 290,000 tested, 1.1% active; inhibition, % at 13.3 µM; recombinant PHOSPHO1, absorbance phosphatase assay; in the data active = inhibition above about 60%
Target sequence (Q8TCT1 whole entry, looked up): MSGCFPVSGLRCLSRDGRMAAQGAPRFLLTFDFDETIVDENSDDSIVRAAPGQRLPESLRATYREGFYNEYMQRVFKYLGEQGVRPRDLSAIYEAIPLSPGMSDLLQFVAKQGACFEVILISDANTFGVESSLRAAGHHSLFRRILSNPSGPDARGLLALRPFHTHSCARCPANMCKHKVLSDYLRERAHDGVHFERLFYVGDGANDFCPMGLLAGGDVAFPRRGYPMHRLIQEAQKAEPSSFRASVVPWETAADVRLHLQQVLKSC
Rtt109 Vps75 = inhibitors of Candida albicans Rtt109/Vps75 histone acetyltransferase | Q5AAJ8 | purified Rtt109/Vps75, ThioGlo CoA-SH fluorescence, 4 h | 330,000 tested, 0.16% active | inhibition, % at 34.9 µM | AID 540336;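 active = inhibition of at least 50% in every replicate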
* marks the source's active call; other numbers are inactive results.

Results for COc1ccccc1NC(=O)c1ccc(NC(=O)c2cc3c(s2)CCC3)cc1 ?
TPT1 inhibitor: 1.5; WT yeast gro inh: -3.3; Platelet DG rel: -3.6; SKKanGAS inh: 73.1*; PHOSPHO1 inh: 18.2; Rtt109 Vps75: 4.0

Results for c1ccc(CSc2nnc(-c3cccs3)n2Cc2ccco2)cc1 ?
TPT1 inhibitor: -3.2; WT yeast gro inh: 18.3; Platelet DG rel: -0.3; SKKanGAS inh: 0.9; PHOSPHO1 inh: -6.8; Rtt109 Vps75: -3.7

How did CCn1c(C)nc2cc(C(=O)NNC(=O)[C@@H](NC(=O)c3cc(OC)cc(OC)c3)C(C)C)ccc21 do in these assays?
Rtt109 Vps75: -7.6

Results for O=C(OCc1ccccc1)N(CCF)c1cn(Cc2ccccc2)c(=O)n(Cc2ccccc2)c1=O ?
Rtt109 Vps75: -4.7

What do the screens show for `Oc1c(C=NCc2ccncc2)sc2ccccc12`?
TPT1 inhibitor: 2.6; WT yeast gro inh: 15.2; Platelet DG rel: 8.2; SKKanGAS inh: 1.7; PHOSPHO1 inh: -49.5

What do the screens show for `COc1cc(/C=C2/S/C(=N/S(=O)(=O)c3ccccc3)NC2=O)c([N+](=O)[O-])cc1OC`?
TPT1 inhibitor: -11.6; WT yeast gro inh: 9.7; Platelet DG rel: 6.7; SKKanGAS inh: 36.0; PHOSPHO1 inh: 71.3*; Rtt109 Vps75: -4.4

What do the screens show for `Cc1cccc(C)c1OCC(=O)N/N=C/c1cccnc1`?
TPT1 inhibitor: -4.4; Platelet DG rel: -6.2; SKKanGAS inh: -1.2; PHOSPHO1 inh: 20.0; Rtt109 Vps75: 2.0

Results for O=C(CC(c1ccccc1)c1ccco1)N1CCCCC1 (centres undefined) ?
TPT1 inhibitor: -2.0; WT yeast gro inh: -13.5; Platelet DG rel: -3.9; SKKanGAS inh: -0.4; PHOSPHO1 inh: 60.0*; Rtt109 Vps75: -13.9

Results for CCCCCCC(=O)Nc1nc(C)c(-c2csc(Nc3ccc(Cl)cc3)n2)s1 ?
TPT1 inhibitor: 6.8; WT yeast gro inh: -3.9; Platelet DG rel: 0.1; SKKanGAS inh: 17.0; PHOSPHO1 inh: 71.9*; Rtt109 Vps75: -0.4

How did CCOC(=O)COn1c(-c2cccc(Cl)c2)nc2ccc([N+](=O)[O-])cc21 do in these assays?
TPT1 inhibitor: 3.1; WT yeast gro inh: 49.6; Platelet DG rel: -1.4; SKKanGAS inh: -9.4; PHOSPHO1 inh: 64.7*; Rtt109 Vps75: -5.3

How did Oc1ccc(/C=C/c2ccc3ccccc3n2)cc1 do in these assays?
TPT1 inhibitor: -0.8; WT yeast gro inh: 30.4; Platelet DG rel: 90.2*; SKKanGAS inh: 43.5; PHOSPHO1 inh: 47.9

Results for CC(C)(C)[C@@H]1C=C(C(=O)N2CCN(Cc3ccc4c(c3)OCO4)CC2)O[C@H](OCc2ccc(CO)cc2)C1 ?
TPT1 inhibitor: -1.2; WT yeast gro inh: 94.3*; Platelet DG rel: -1.3; SKKanGAS inh: 2.6; PHOSPHO1 inh: 51.7; Rtt109 Vps75: -0.8

How did O=C(N/N=C\c1c(O)ccc2ccccc12)c1ccc(O)cc1 do in these assays?
TPT1 inhibitor: 9.4; Platelet DG rel: 7.1; SKKanGAS inh: 107.0*; PHOSPHO1 inh: 23.5; Rtt109 Vps75: -1.9

How did CN1/C(=C/C(=O)COC(=O)C2COc3ccccc3O2)C(C)(C)c2ccccc21 (centres undefined) do in these assays?
Rtt109 Vps75: 2.2

How did O=C(O)c1ccc(N/N=C/c2ccc3nccnc3c2)cc1 do in these assays?
TPT1 inhibitor: 4.2; Platelet DG rel: 55.7*; SKKanGAS inh: 14.4; PHOSPHO1 inh: 24.4; Rtt109 Vps75: -6.4

Results for COc1ccc(S(=O)(=O)Nc2cccc3c2O[C@H](CN(C)Cc2ccncc2)[C@@H](C)CN([C@H](C)CO)C3=O)cc1 ?
Rtt109 Vps75: 1.9

Results for O=C(c1cc2ccccc2o1)N(C1CC1)C1(C(=O)Nc2ccccc2)CCCC1 ?
TPT1 inhibitor: 1.1; WT yeast gro inh: 72.1*; Platelet DG rel: 18.6; SKKanGAS inh: -4.4; PHOSPHO1 inh: 31.7; Rtt109 Vps75: 1.2

How did CC1CCc2c(sc(NC(=O)COC(=O)c3ccc(O)cc3)c2C#N)C1 (centres undefined) do in these assays?
TPT1 inhibitor: 11.1; WT yeast gro inh: 96.5*; Platelet DG rel: -12.8; SKKanGAS inh: 12.9; PHOSPHO1 inh: -117.2; Rtt109 Vps75: -1.5

Results for Cc1cc(C)n(CC(=O)Nc2ccc(N3CCOCC3)c(Cl)c2)c(=O)c1C#N ?
TPT1 inhibitor: 1.1; Platelet DG rel: 9.7; SKKanGAS inh: -0.1; PHOSPHO1 inh: 35.1; Rtt109 Vps75: -3.6
